# SW480 rerep = inducers of DNA re-replication in SW480 colon cancer cells; SW480 DNA re-replication, Hoechst DNA content imaging, 48 h; Potency, µM (top dose mostly 46.1 µM), for the others: top-dose re-replication activation, hits mostly activators; 340,000 tested, 1.8% active; further: % of control where 0% means no effect; nearly all actives have a fitted effect of over 55% in size
#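 SW480 cells exposed to compounds for 48 hr at 37 C, 5% CO2, then Hoechst-stained 40 min. Nuclear DNA content imaged by fluorescence scanning (405 nm excitation, 500-530 nm emission); re-replication scored as increased high-intensity nuclei.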
# PINK1 expr mod = changes PINK1 expression. PINK1 immunofluorescence, high-content cytometry, 24 h. Potency, µM (series often up to 76.6 µM), without a hit: at the top dose activation (PINK1 increase), actives largely listed as activators. 410,000 tested, 0.2% active. AID 624263; active means well fitted activation curve with a large enough effect; inconclusive means small, poorly fitted or top-dose-only effect; cell line not stated here; further: % of control where 0% means no effect; nearly all actives have a fitted effect of over 65% in size
#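 Readout is PINK1 immunofluorescence, quantified alongside mitochondrial, cell and nuclear markers by laser-scanning microplate cytometry. Cells from a stable line were exposed to compound titrations (5 concentrations) for 24 hours, with CCCP controls.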
# 12-LOX inh = blocks human arachidonate 12S-lipoxygenase. P18054. purified 12hLO, xylenol orange hydroperoxide absorbance. Potency, µM (top dose mostly 108 µM), for inactives: top-dose activity change, negative = inhibition, usual class: inhibitors. 580,000 tested, 1.1% active. AID 1671190; further: on the % scale 0 is the no-effect control and ±100 the full control effect
# Target sequence (P18054 whole entry, looked up): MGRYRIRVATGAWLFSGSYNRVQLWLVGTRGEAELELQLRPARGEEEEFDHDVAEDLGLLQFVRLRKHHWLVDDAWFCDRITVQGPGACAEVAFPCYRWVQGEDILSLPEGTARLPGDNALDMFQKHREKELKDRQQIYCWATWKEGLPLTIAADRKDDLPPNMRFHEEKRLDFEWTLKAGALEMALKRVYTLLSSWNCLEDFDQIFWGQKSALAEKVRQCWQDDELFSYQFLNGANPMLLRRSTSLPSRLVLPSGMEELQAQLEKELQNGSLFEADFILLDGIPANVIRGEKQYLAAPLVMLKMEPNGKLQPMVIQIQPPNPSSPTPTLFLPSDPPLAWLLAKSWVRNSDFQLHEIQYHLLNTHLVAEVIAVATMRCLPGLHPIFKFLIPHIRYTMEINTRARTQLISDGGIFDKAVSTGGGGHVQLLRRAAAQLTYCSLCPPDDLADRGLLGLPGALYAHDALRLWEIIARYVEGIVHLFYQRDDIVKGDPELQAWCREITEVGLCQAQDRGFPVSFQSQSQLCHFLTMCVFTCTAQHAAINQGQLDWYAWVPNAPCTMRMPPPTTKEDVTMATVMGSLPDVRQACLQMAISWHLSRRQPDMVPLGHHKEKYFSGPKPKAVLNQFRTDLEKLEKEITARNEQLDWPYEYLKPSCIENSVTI
#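 Purified human 12hLO at 150 nM in 25 mM Hepes, 0.01% Triton X-100, pH 7.0, preincubated 15 min at room temperature with compound. Reaction started with 40 uM arachidonic acid, 30 min at room temperature. Hydroperoxide measured by Fe-xylenol orange, 573/405 nm absorbance ratio.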
# KB-V1 MDR tox = kills drug-selected multidrug resistant KB-V1 cells. KB-V1 MDR cells viability, CellTiter-Glo, 72 h. Potency, µM (titrated, usually from 46.1 µM), actives largely listed as cytotoxic. 400,000 tested, 3.4% active. AID 1347076; further: on the % scale 0 is the no-effect control and ±100 the full control effect; nearly all actives have a fitted effect of over 60% in size
#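 Cytotoxicity toward P-gp-expressing KB-V1 cells was determined as loss of CellTiter-Glo luminescence after 72 h at 37 degrees C. Compounds were tested in quantitative HTS format across a concentration range, with curves fitted to normalized data.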
# MCF10A rereplic = inducers of DNA re-replication in MCF 10A breast cells; MCF 10A DNA re-replication, Hoechst nuclear intensity, 48 h; Potency, µM (titrated, usually from 46.1 µM), for the others: at the top dose activity, positive = re-replication, most hits filed as activators; 350,000 tested, 2.9% active; AID 624296; further: % of control where 0% means no effect; nearly all actives have a fitted effect of over 50% in size
# KB-3-1 cytotox = KB-3-1 parental cell cytotoxicity. KB-3-1 viability, CellTiter-Glo ATP luminescence, 72 h. Potency, µM (titrated, usually from 46.1 µM), hits mostly cytotoxic. 400,000 tested, 1.4% active. AID 1347075; further: on the % scale 0 is the no-effect control and ±100 the full control effect; nearly all actives have a fitted effect of over 60% in size
#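 Cells are dispensed, compounds pinned in, plates held at 37 °C for 72 h, then CellTiter-Glo is added and luminescence read after 10 minutes. Cell line: parental KB-3-1 in phenol-red-free DMEM, 10% FBS.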
# Starred values were filed as active, the others as inactive; i = inactive; ? = inconclusive; . = not tested or not shown; [ ] = remark or other dose. The list is not random: actives were taken first. Their share in the collection is about 5.8%. Unless noted, the call rests on the fitted dose curve; in most records, active means well fitted curve in the direction sought with a large enough effect; inconclusive means small, poorly fitted or top-dose-only effect, or another doubt; inactive means no such curve, though single readings can be large; an effect the other way counts as inactive or inconclusive. Potency means the concentration at half of the fitted maximal effect.
SMILES,SW480 rerep,PINK1 expr mod,12-LOX inh,KB-V1 MDR tox,MCF10A rereplic,KB-3-1 cytotox
Cc1nc2c3ccccc3n(Cc3ccccc3F)c2s1,17%,12%,-3%,?,15µM*,i
COc1ccc(C(=O)Nn2c(SCC(=O)NCc3ccco3)nc3ccccc3c2=O)cc1,-2%,1%,10%,?,1%,?
Cc1[nH]c(SCC(=O)NCCc2ccccc2)nc1Cc1ccccc1,.,.,-63%,.,.,.
O=C1NC(=NC2CCCCC2)C2(CCCN([S+](=O)([O-])c3cccc(C(F)(F)F)c3)C2)N1c1cccnc1 (stereo unspecified),.,.,72%,.,.,.
Cc1cc(Nc2nc(Cl)c(Cl)cc2Cl)n(-c2ccccc2)n1,26%,7%,-27%,?,?,12µM*
CCOC(=O)/C(C#N)=C/c1ccc(Br)s1,.,.,1%,.,.,.
CC(NNC(=S)N1CCN(c2ccccn2)CC1)c1nccc2ccccc12 (stereo unspecified),?,-5%,?,0.46µM*,?,?
Cc1ccc(C(=O)/C=C/Nc2cccc(O)c2)cc1,?,.,?,i,23µM*,i
CN(CC(=O)Nc1ccc(Cl)c(C(F)(F)F)c1)C(=O)c1cccc2cccnc12,-5%,1%,31%,18µM*,-7%,i
Cc1cc(=O)c2cc(C(=O)Nc3nnc(CC(C)C)s3)ccc2[nH]1,.,.,12%,.,.,.
Cc1ccccc1-c1nc(CN2CCC(C(=O)NCCCN3CCCC(C)C3)CC2)c(C)o1 (stereo unspecified),21µM*,5%,8%,i,7%,i
CCOC(=O)c1sc2nccc(N(C)C)c2c1N=CNOCc1c(F)cccc1Cl,?,6%,?,?,15µM*,i
CCOC(=O)c1cc(C)nn1-c1nc(Cl)cc(OC)n1,-3%,0%,-25%,i,-3%,i
COc1cccc(C(C(=O)NC2CCCC2)N(C(=O)c2ccco2)c2ccccc2)c1OC (stereo unspecified),11%,0%,-16%,?,11%,i
COc1ccc2nc(C)cc(Sc3nc4ccccc4s3)c2c1,?,-4%,-8%,18µM*,16µM*,?
CC(=O)N1CCC(N2CCC(N3C(=O)C4(CCCCC4)C3c3ccncc3)CC2)CC1 (stereo unspecified),.,.,51%,.,.,.
Cc1ccc(NS(=O)(=O)c2cccc(C(=O)N3CCCCC3)c2)cc1,-1%,-1%,7%,12µM*,23%,i
CCOc1ccc2nc(/N=C/c3c(C)[nH]n(-c4ccc(C)cc4)c3=O)sc2c1,-74%,0%,-13%,10µM*,-13%,12µM*
Fc1ccccc1-c1ccc(CNc2ncn[nH]2)o1,.,.,6%,.,.,.
Cc1cccc(N2CCN(C(=O)CN3CCOc4ccccc43)CC2C)c1 (stereo unspecified),?,0%,?,i,1%,i
CC(C)(C)c1ccc(C(=O)N2CCN(CCNC(=O)C(=O)NCc3ccccc3)CC2)cc1,-3%,-1%,-7%,7.3µM*,-1%,i
C=CCc1cccc(OC)c1OCCOCCNCCO,-4%,-1%,2.2µM*,i,5%,i
Fc1ccc(-c2nn3c(C4COc5ccccc5O4)nnc3s2)cc1 (stereo unspecified),0%,-4%,?,?,0%,i
O=C(C1=C[C@@H](c2coc3ccccc3c2=O)C[C@@H](OCc2ccc(CO)cc2)O1)N1CCCCCCC1,5%[9.22 µM],0%,.,i,1.3µM*,i
CC(=O)NC1(C(F)(F)F)C(=O)Nc2c1c(=O)[nH]c(=O)n2Cc1ccccc1 (stereo unspecified),.,.,-8%,.,.,.
COc1ccc(-n2c(SCC(=O)Nc3ccccc3)nc(O)cc2=O)cc1,-3%,0%,?,i,1%,i
Cc1ccc(-c2cc(C(=O)N3CCN(C(=O)c4ccco4)CC3)c3ccccc3n2)o1,.,.,18µM*,.,.,.
CCOC(=O)c1c(CSc2ccc(CC)cc2)oc2ccc(O)c(CN(C)C)c12,18µM*,-4%,?,?,?,?
